# In all, about 5,500 compounds went through this assay and about 2,000 (36%) were called active. Inconclusive results (about 18%) are left out. This is one part of the list. A number with no mark means an inactive call. Cut-off read from the data, not from the text of the source: active = normalized growth mostly below about 0.91 (no sharp cut-off); inconclusive = no clear call, values can overlap the other calls; inactive = mostly above about 0.92.
# Assay: chemical genetic growth profiling, strain panel (AID 1159580);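 note: tested at 20 µM; growth read once vehicle control cultures reached saturation at 30 °C; 1 = growth at the plate median or of vehicle wells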
# Conditions: S. cerevisiae deletion strains, growth OD
compound,measurement,setting,value
CCCCC/C=C\C/C=C\C/C=C\C/C=C\CCCC(=O)O,normalized growth,"locus YAL013W, strain DEP1, stronger effect = lower value",0.987
same,normalized growth,"locus YAL021C, strain ccr4, stronger effect = lower value",0.986
same,normalized growth,"locus YAL026C, strain drs2, stronger effect = lower value",0.831 (active)
same,normalized growth,"locus YAL030W, strain snc1, stronger effect = lower value",0.978
same,normalized growth,"locus YBL061C, strain skt5, stronger effect = lower value",0.962
same,normalized growth,"locus YBR009C, strain hhf1, stronger effect = lower value",0.952
same,normalized growth,"locus YBR021W, strain FUR4, stronger effect = lower value",0.95
same,normalized growth,"locus YBR023C, strain chs3, stronger effect = lower value",0.963
same,normalized growth,"locus YBR171W, strain sec66, stronger effect = lower value",0.979
same,normalized growth,"locus YBR229C, strain ROT2, stronger effect = lower value",0.994
same,normalized growth,"locus YBR231C, strain swc5, stronger effect = lower value",0.975
same,normalized growth,"locus YBR279W, strain paf1, stronger effect = lower value",0.976
same,normalized growth,"locus YCL011C, strain gbp2, stronger effect = lower value",0.971
same,normalized growth,"locus YCL016C, strain dcc1, stronger effect = lower value",0.974
same,normalized growth,"locus YCL029C, strain bik1, stronger effect = lower value",0.986
same,normalized growth,"locus YCL061C, strain MRC1, stronger effect = lower value",0.975
same,normalized growth,"locus YCL069W, strain vba3, stronger effect = lower value",0.969
same,normalized growth,"locus YCR088W, strain abp1, stronger effect = lower value",0.975
same,normalized growth,"locus YDL005C, strain med2, stronger effect = lower value",0.984
same,normalized growth,"locus YDL035C, strain GPR1, stronger effect = lower value",0.953
same,normalized growth,"locus YDL040C, strain nat1, stronger effect = lower value",0.97
same,normalized growth,"locus YDL074C, strain BRE1, stronger effect = lower value",0.916
same,normalized growth,"locus YDL101C, strain DUN1, stronger effect = lower value",0.989
same,normalized growth,"locus YDL134C, strain PPH21, stronger effect = lower value",0.984
same,normalized growth,"locus YDL185W, strain tfp1, stronger effect = lower value",0.974
same,normalized growth,"locus YDL192W, strain arf1, stronger effect = lower value",0.965
same,normalized growth,"locus YDR001C, strain nth1, stronger effect = lower value",0.972
same,normalized growth,"locus YDR069C, strain doa4, stronger effect = lower value",0.993
same,normalized growth,"locus YDR101C, strain arx1, stronger effect = lower value",0.968
same,normalized growth,"locus YDR137W, strain rgp1, stronger effect = lower value",0.846 (active)
same,normalized growth,"locus YDR150W, strain NUM1, stronger effect = lower value",0.99
same,normalized growth,"locus YDR159W, strain sac3, stronger effect = lower value",0.926
same,normalized growth,"locus YDR162C, strain NBP2, stronger effect = lower value",0.967
same,normalized growth,"locus YDR195W, strain ref2",1.01
same,normalized growth,"locus YDR297W, strain sur2, stronger effect = lower value",0.972
same,normalized growth,"locus YDR318W, strain mcm21, stronger effect = lower value",0.957
same,normalized growth,"locus YDR334W, strain swr1, stronger effect = lower value",0.969
same,normalized growth,"locus YDR335W, strain msn5, stronger effect = lower value",0.971
same,normalized growth,"locus YDR388W, stronger effect = lower value",0.979
same,normalized growth,"locus YDR392W, strain spt3, stronger effect = lower value",0.474 (active)
same,normalized growth,"locus YDR502C, strain sam2, stronger effect = lower value",0.977
same,normalized growth,"locus YEL003W, strain gim4, stronger effect = lower value",0.975
same,normalized growth,"locus YEL037C, strain rad23, stronger effect = lower value",0.974
same,normalized growth,"locus YEL061C, strain CIN8 (second series), stronger effect = lower value",0.966
same,normalized growth,"locus YEL061C, strain CIN8, stronger effect = lower value",0.982
same,normalized growth,"locus YER015W, strain faa2, stronger effect = lower value",0.973
same,normalized growth,"locus YER016W, strain bim1, stronger effect = lower value",0.978
same,normalized growth,"locus YER110C, stronger effect = lower value",0.976
same,normalized growth,"locus YER111C, strain swi4, stronger effect = lower value",0.963
same,normalized growth,"locus YER155C, strain BEM2 (second series), stronger effect = lower value",0.746 (active)
same,normalized growth,"locus YER155C, strain BEM2, stronger effect = lower value",0.984
same,normalized growth,"locus YER167W, strain BCK2, stronger effect = lower value",0.945
same,normalized growth,"locus YFR010W, strain ubp6, stronger effect = lower value",0.974
same,normalized growth,"locus YGL078C, strain dbp3, stronger effect = lower value",0.951
same,normalized growth,"locus YGL086W, strain mad1, stronger effect = lower value",0.976
same,normalized growth,"locus YGL167C, strain pmr1, stronger effect = lower value",0.958
same,normalized growth,"locus YGL173C, strain kem1, stronger effect = lower value",0.96
same,normalized growth,"locus YGL227W, strain vid30, stronger effect = lower value",0.988
same,normalized growth,"locus YGL240W, strain doc1, stronger effect = lower value",0.963
same,normalized growth,"locus YGL248W, strain PDE1, stronger effect = lower value",0.985
same,normalized growth,"locus YGL253W, strain hxk2, stronger effect = lower value",0.974
same,normalized growth,"locus YGR078C, strain PAC10, stronger effect = lower value",0.945
same,normalized growth,"locus YGR135W, strain pre9, stronger effect = lower value",0.971
same,normalized growth,"locus YGR229C, strain SMI1, stronger effect = lower value",0.877
same,normalized growth,"locus YGR252W, strain gcn5, stronger effect = lower value",1.01
same,normalized growth,"locus YHR013C, strain ard1, stronger effect = lower value",0.855
same,normalized growth,"locus YHR027C, strain rpn1, stronger effect = lower value",0.981
same,normalized growth,"locus YHR030C, strain SLT2, stronger effect = lower value",0.97
same,normalized growth,"locus YHR079C, strain IRE1 (second series), stronger effect = lower value",0.967
same,normalized growth,"locus YHR094C, strain hxt1, stronger effect = lower value",0.947
same,normalized growth,"locus YHR129C, strain ARP1, stronger effect = lower value",0.992
same,normalized growth,"locus YHR142W, strain chs7, stronger effect = lower value",0.931
same,normalized growth,"locus YHR200W, strain rpn10, stronger effect = lower value",0.987
same,normalized growth,"locus YIL066C, strain RNR3, stronger effect = lower value",0.977
same,normalized growth,"locus YIL073C, strain SPO22, stronger effect = lower value",0.862
same,normalized growth,"locus YIR030C, strain dcg1, stronger effect = lower value",0.985
same,normalized growth,"locus YJL092W, strain hpr5, stronger effect = lower value",0.978
same,normalized growth,"locus YJL095W, strain BCK1 (second series), stronger effect = lower value",0.972
same,normalized growth,"locus YJL095W, strain BCK1, stronger effect = lower value",0.92
same,normalized growth,"locus YJL115W, strain asf1, stronger effect = lower value",0.97
same,normalized growth,"locus YJL129C, strain trk1, stronger effect = lower value",0.929
same,normalized growth,"locus YJL134W, strain LCB3, stronger effect = lower value",1.02
same,normalized growth,"locus YJL154C, strain vps35, stronger effect = lower value",0.979
same,normalized growth,"locus YJL164C, strain tpk1, stronger effect = lower value",0.97
same,normalized growth,"locus YJL166W, strain qcr8, stronger effect = lower value",0.959
same,normalized growth,"locus YJL168C, strain set2, stronger effect = lower value",0.986
same,normalized growth,"locus YJL187C, strain SWE1 (second series), stronger effect = lower value",0.983
same,normalized growth,"locus YJL187C, strain SWE1, stronger effect = lower value",0.978

# — PubChem BioAssay AID1159580 (chemical genetic matrix, 2015)
